# Experimental data as given in PMC7862700, “An all-to-all approach to the identification of sequence-specific readers for epigenetic DNA modifications on cytosine”.
# Key:
# Test in all cases: DAPPL (digital affinity profiling via proximity ligation, sequencing); 10 mM Tris-HCl pH 7.5, 50 mM NaCl, 1 mM DTT, 4% glycerol, room temperature, 30 min; GST-TFs on glutathione beads, 16-mer random dsDNA library, 0.1% formaldehyde crosslink after washing; high values mean tight binding
# Conditions in all cases: protein: recombinant; tags: N-terminal GST; dsDNA, one strand shown
# ELF4 = ELF4 (Homo sapiens, UniProt Q99607 1-663)
# Sequence of ELF4 (Q99607 whole entry, the tested form may be a part): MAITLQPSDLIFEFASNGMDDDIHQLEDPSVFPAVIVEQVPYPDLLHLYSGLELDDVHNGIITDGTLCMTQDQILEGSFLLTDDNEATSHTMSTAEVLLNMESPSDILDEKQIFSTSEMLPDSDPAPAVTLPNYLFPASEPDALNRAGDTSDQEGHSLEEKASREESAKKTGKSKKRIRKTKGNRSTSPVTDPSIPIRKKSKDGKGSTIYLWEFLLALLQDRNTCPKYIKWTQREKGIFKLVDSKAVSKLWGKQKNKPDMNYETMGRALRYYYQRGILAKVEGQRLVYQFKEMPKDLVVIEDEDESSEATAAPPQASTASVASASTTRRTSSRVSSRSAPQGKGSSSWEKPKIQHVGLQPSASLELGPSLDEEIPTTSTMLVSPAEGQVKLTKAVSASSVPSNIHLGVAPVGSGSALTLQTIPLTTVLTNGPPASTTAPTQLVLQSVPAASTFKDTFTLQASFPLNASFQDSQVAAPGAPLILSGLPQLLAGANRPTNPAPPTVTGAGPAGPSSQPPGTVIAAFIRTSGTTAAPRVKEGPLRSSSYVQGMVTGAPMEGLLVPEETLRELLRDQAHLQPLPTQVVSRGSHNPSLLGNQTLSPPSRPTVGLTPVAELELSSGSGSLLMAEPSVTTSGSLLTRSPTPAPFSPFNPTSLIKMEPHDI
# How it was run: (§1)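 Human transcription factors fused to GST were expressed in yeast, captured on glutathione beads, given DNA barcodes and pooled with a GST-only negative control. Pools were incubated with 200 nmole of a 16-mer random double-stranded DNA library in Tris/NaCl/DTT/glycerol buffer at room temperature for 30 min. They were then washed, crosslinked with 0.1% formaldehyde, proximity-ligated (BsaI/T4 ligase, 1 h, 37 °C), PCR-amplified and sequenced on an Illumina NextSeq500. Binding signal is each 6-mer's read frequency for a factor divided by its frequency for the GST control.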
# ELK4 = target: T1, ELK4 (Homo sapiens, UniProt P28324-2 1-405)
# T1 sequence: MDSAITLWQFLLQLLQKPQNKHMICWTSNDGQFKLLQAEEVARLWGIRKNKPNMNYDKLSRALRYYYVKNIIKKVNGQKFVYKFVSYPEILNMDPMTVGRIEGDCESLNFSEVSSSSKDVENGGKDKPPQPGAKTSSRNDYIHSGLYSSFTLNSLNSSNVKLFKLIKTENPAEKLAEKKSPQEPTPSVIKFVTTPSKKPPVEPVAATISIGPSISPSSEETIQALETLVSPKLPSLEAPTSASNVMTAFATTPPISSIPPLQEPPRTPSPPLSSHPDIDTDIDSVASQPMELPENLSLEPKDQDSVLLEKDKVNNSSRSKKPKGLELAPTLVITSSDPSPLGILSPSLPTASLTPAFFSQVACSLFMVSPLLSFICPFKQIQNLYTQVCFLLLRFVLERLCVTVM
# How it was run: as §1
# ETV2 = target: T2, ETV2 (Homo sapiens, UniProt O00321 1-342)
# T2 sequence: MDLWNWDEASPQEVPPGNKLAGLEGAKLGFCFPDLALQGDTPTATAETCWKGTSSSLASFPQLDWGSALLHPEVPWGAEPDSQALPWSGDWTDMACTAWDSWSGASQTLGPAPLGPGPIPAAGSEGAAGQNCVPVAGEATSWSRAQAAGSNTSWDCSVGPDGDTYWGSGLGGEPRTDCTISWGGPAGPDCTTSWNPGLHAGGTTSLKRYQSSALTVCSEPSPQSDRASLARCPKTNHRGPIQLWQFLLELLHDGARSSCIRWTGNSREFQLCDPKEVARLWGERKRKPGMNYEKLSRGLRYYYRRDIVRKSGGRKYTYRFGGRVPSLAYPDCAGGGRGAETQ
# How it was run: as §1
# ETV1 = ETV1 (Homo sapiens, UniProt P50549 1-477)
# Sequence of ETV1 (P50549 whole entry): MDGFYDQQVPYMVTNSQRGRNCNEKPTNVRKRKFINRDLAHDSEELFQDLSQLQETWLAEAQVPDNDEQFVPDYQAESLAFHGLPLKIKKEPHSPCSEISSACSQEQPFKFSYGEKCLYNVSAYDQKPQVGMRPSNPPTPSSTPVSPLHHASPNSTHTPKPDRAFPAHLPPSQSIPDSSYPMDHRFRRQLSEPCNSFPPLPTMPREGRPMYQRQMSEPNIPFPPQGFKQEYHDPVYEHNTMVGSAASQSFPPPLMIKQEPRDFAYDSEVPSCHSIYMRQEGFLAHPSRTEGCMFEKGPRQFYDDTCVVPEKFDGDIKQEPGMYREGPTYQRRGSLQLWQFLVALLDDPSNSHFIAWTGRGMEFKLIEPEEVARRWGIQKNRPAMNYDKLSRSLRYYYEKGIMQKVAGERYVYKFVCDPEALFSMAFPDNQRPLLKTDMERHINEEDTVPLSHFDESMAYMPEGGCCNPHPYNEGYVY
# How it was run: as §1
# ERF = target: T3, ERF (Homo sapiens, UniProt P50548 1-548)
# T3 sequence: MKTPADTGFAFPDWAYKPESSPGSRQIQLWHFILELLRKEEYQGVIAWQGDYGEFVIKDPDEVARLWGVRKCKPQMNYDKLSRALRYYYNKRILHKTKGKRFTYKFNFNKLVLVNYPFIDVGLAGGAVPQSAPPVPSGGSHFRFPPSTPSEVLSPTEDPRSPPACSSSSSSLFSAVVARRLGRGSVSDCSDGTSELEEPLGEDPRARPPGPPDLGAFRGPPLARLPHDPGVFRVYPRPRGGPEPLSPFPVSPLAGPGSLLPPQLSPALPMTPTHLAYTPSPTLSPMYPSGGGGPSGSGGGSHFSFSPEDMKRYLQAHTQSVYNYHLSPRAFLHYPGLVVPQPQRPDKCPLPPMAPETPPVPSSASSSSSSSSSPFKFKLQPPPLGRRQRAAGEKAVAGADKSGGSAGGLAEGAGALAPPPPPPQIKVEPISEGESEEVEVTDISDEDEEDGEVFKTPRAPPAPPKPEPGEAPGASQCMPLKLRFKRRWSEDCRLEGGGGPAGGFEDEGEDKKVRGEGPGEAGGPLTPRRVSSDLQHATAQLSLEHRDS
# How it was run: as §1
# ETV3L = target: T4, ETV3L (Homo sapiens, UniProt Q6ZN32 1-361)
# T4 sequence: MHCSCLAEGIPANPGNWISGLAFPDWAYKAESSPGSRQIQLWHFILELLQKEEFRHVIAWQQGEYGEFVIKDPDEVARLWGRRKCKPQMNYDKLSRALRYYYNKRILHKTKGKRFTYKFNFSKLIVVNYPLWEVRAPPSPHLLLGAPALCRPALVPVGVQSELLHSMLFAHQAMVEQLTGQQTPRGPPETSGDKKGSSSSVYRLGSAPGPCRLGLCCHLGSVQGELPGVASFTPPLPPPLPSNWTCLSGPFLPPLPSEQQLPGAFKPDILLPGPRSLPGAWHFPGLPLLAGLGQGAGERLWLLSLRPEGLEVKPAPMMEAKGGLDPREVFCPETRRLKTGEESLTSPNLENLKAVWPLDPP
# How it was run: as §1
# ETS2 = target: T5, ETS2 (Homo sapiens, UniProt P15036 1-469)
# T5 sequence: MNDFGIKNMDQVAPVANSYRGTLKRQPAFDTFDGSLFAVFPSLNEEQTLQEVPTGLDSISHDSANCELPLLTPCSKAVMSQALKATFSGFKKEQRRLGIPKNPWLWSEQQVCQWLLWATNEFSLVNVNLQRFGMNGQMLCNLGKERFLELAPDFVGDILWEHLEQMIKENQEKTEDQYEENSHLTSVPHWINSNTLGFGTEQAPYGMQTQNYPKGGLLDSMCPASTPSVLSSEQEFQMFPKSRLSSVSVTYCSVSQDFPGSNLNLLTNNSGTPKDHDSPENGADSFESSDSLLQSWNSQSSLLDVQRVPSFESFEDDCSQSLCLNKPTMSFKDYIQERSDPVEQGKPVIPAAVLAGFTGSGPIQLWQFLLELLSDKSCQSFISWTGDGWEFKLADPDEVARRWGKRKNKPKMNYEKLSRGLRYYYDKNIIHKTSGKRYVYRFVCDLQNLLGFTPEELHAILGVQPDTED
# How it was run: as §1
# ETV7 = target: T6, ETV7 (Homo sapiens, UniProt Q9Y603 1-341)
# T6 sequence: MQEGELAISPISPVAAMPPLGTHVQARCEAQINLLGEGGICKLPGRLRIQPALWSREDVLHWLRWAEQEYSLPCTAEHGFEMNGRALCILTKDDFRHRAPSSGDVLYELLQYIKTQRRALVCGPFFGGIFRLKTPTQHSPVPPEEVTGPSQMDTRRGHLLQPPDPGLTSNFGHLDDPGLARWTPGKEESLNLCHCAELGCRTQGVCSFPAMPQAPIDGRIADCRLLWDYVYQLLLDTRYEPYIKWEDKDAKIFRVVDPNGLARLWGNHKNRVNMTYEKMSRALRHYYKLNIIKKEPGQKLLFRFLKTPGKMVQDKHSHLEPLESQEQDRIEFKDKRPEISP
# How it was run: as §1
# ETV6 = ETV6 (Homo sapiens, UniProt P41212 1-452)
# Sequence of ETV6 (P41212 whole entry): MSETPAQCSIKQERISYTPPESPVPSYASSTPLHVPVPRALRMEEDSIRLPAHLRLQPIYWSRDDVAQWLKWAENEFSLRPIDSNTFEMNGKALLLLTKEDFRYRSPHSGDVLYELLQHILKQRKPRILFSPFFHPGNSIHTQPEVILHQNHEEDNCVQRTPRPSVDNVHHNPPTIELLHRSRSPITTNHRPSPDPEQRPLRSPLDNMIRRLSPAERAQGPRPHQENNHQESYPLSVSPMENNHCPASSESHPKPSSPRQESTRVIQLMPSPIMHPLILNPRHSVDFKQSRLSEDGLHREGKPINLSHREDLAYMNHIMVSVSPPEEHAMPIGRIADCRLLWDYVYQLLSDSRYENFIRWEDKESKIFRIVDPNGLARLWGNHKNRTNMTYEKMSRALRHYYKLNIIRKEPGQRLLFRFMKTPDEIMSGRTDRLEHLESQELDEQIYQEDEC
# How it was run: as §1
sequence,measurement,setting,value
CGTCTG,binding signal,ELF4,"1.05 fold enrichment (6-mer frequency, TF over GST control)"
same,binding signal,ELK4,"1.08 fold enrichment (6-mer frequency, TF over GST control)"
same,binding signal,ETV2,"1.23 fold enrichment (6-mer frequency, TF over GST control)"
same,binding signal,ETV1,"1.12 fold enrichment (6-mer frequency, TF over GST control)"
same,binding signal,ERF,"1.11 fold enrichment (6-mer frequency, TF over GST control)"
same,binding signal,ETV3L,"1.14 fold enrichment (6-mer frequency, TF over GST control)"
same,binding signal,ETS2,"1.08 fold enrichment (6-mer frequency, TF over GST control)"
same,binding signal,ETV7,"1.02 fold enrichment (6-mer frequency, TF over GST control)"
same,binding signal,ETV6,"1.01 fold enrichment (6-mer frequency, TF over GST control)"
